Among all 330,000 compounds or so, about 4,100 (1.2%) were called active. The full list was thinned out, with actives kept by preference. A number with no mark means an inactive call. No stated cut-off is given here; in the data, active means inhibition above about 50%; inactive means the rest.

Sequence of Sentrin-specific protease 8 (Homo sapiens) (Q96LD8 whole entry, looked up): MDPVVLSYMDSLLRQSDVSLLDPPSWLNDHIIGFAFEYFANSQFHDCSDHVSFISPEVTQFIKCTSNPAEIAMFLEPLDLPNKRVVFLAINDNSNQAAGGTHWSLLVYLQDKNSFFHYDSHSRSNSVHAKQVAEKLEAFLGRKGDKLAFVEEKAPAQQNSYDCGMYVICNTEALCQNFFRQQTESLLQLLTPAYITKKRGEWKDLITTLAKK

The assay has as its target Sentrin-specific protease 8 (Homo sapiens) (UniProt Q96LD8). Put plainly: blockers of human SENP8 peptidase activity – biochemical, luminescence, primary screen (AID 2540). Conditions: purified SENP8, Z-RLRGG-aminoluciferin cleavage, at 10 µM, active compounds read high.
In the case of `CCOC(=O)c1c(N)n(CCN2CCOCC2)c2nc3ccccc3nc12`, the inhibition is 2.3%. In the case of `COc1ccccc1CN1CCN(C(=O)Cc2ccccc2)CC1` it was -9.12%. In the case of `COc1cc(Cn2c(N)c(C(=O)NCc3ccco3)c3nc4ccccc4nc32)cc(OC)c1OC` it was 90.9% (active). In the case of `CN1CCN(c2cc(N3CCNCC3)ccc2[N+](=O)[O-])CC1` it was 2.96%; in that of `CCOC(=O)c1c(N)n(Cc2ccccc2)c2nc3ccccc3nc12`, 9.31%; in that of `CC(=O)c1ccc(OC(NC(=O)Cc2ccccc2)C(Cl)(Cl)Cl)cc1` (stereo not given), -0.124%.

With `CCOc1ccc(CN(CCCl)CCCl)cc1C(=O)OC`, the inhibition is -7.06%.

Take `COc1cccc(-c2nc3ccc(N4CCN(C)CC4)cc3[nH]2)c1`: the inhibition is 57.4% (active).

Turning to `Cc1nc2ccc(N3CCN(C)CC3)cc2nc1C`, the inhibition was -5.08%. In the case of `CN(C)P(=S)(Nc1ccccc1)C(Cl)(Cl)Cl` (stereo not given) it was -7.38%.

These data come from PubChem BioAssay AID2540 (Sanford-Burnham Center for Chemical Genomics, 2010).
